The values that follow come from PubChem BioAssay.

Results with a measured potency or affinity are listed apart. Active and inactive are the calls of the source. How the calls were made is not given here.

The test has as its target Melanocortin receptor 4 (Homo sapiens) (UniProt P32245). Description: blockade of melanocortin 4 receptor signaling – cell-based, plate reader, cherry pick, counter-screen for LGR2 antagonist project, dose response (AID 743444). To be noted: MC4R-expressing cells, antagonist mode; series mostly up to 35 µM. Background: Counterscreens check selectivity or assay interference.
With `O=C(Nc1ccc(N2CCOCC2)c(S(=O)(=O)Nc2ccccc2Cl)c1)c1ccc(F)cc1`, the result was inactive.

In the case of `C[C@H]1CCCCO[C@@H](CN(C)C(=O)Nc2ccc3c(c2)OCO3)[C@@H](C)CN([C@@H](C)CO)C(=O)c2cc(NC(=O)NC3CCCCC3)ccc2O1`, the outcome was inactive.

As for `COc1ccc(-c2cc(-c3nnc(COC(=O)C4CC4)o3)c3ccccc3n2)cc1OC`, the result was inactive.

Turning to `O=c1cc(-c2c(F)c(F)c(F)c(F)c2F)oc2ccccc12`, the outcome was inactive.

Consider `COCC(=O)N[C@@H]1CC[C@@H](CC(=O)NCc2ccccc2OC)O[C@@H]1CO`, for which the result was inactive.

Take `COc1ccc2[nH]c3c(c2c1)CCN1C(=O)N([C@@H](C)C(=O)NCc2ccc(C)cc2)C(=O)[C@]31C`: the outcome was inactive.

`CCC(=O)N(C)C[C@H]1Oc2cc(C#CCC(C)C)ccc2S(=O)(=O)N([C@H](C)CO)C[C@@H]1C`: the compound was called inactive.

For the compound `C[C@@H]1CN([C@@H](C)CO)S(=O)(=O)c2ccc(C3=CCCC3)cc2O[C@H]1CN(C)C(=O)c1ccccc1`, the call was inactive.

Take `Cn1nnnc1Sc1ncnc2scc(-c3ccccc3C(F)(F)F)c12`: the outcome was inactive.

As for `C[C@H](CO)N1C[C@H](C)[C@H](CN(C)C(=O)Nc2ccccc2)OCCCC[C@H](C)Oc2ccc(NC(=O)Nc3ccccc3)cc2C1=O`, the result was inactive.

For the compound `C[C@H](CO)N1C[C@H](C)[C@H](CN(C)C(=O)Nc2ccc(C(F)(F)F)cc2)OCCCC[C@H](C)Oc2ccc(NC(=O)CCC(F)(F)F)cc2C1=O`, the call was inactive.

Consider `Cc1ccc(S(=O)(=O)N(C)C[C@H]2Oc3cc(Br)ccc3S(=O)(=O)N([C@H](C)CO)C[C@H]2C)cc1`, for which the outcome was inactive.

Take `CC[C@H](CO)Oc1cc(NCc2ccc(Cl)c(Cl)c2)c2ncn(C(C)C)c2c1`: the compound was classed as inactive.

Turning to `C[C@H](CO)N1C[C@H](C)[C@H](CN(C)C(=O)CN2CCOCC2)Oc2ncc(C#CCN(C)C)cc2C1=O`, the compound was called inactive.

For the compound `C[C@H](CO)N1C[C@H](C)[C@H](CN(C)C(=O)Nc2ccccc2)OCCCC[C@H](C)Oc2ccc(NC(=O)C3CCCCC3)cc2C1=O`, the compound was called inactive.

Regarding `Cn1nnnc1SCC(=O)N1CCN(C(=O)c2ccco2)CC1`, the call was inactive.

As to `NCC[C@H]1CC[C@H](NS(=O)(=O)Cc2ccccc2)[C@@H](CO)O1`, the result was inactive.

With `C[C@H](CO)N1C[C@H](C)[C@H](CN(C)C(=O)Nc2ccc3c(c2)OCO3)OCCCC[C@H](C)Oc2ccc(NC(=O)C3CCCCC3)cc2C1=O`, the call was inactive.

Turning to `C[C@H](CO)N1C[C@H](C)[C@H](CN(C)C(=O)Nc2cccc3ccccc23)OCCCC[C@H](C)Oc2ccc(NC(=O)C3CCCCC3)cc2C1=O`, the result was inactive.

`C[C@H](CO)N1C[C@H](C)[C@H](CN(C)C(=O)Nc2ccc(F)cc2)OCCCC[C@H](C)Oc2ccc(NC(=O)Nc3ccc(F)cc3)cc2C1=O`: the call was inactive.

With `C[C@H]1CCCCO[C@@H](CN(C)C(=O)Nc2ccccc2)[C@@H](C)CN([C@@H](C)CO)C(=O)c2cc(NC(=O)NC3CCCCC3)ccc2O1`, the result was inactive.

As to `Cc1ccc(-n2cc(CN(C)Cc3nccn3C)c(-c3cccc(C)c3)n2)cc1`, the call was inactive.

With `C[C@H](CO)N1C[C@H](C)[C@@H](CN(C)C(=O)Nc2ccc3c(c2)OCO3)Oc2c(cccc2N(C)C)C1=O`, the outcome was inactive.

Turning to `C[C@H](CO)N1C[C@H](C)[C@H](CN(C)C(=O)Nc2ccccc2)OCCCC[C@H](C)Oc2ccc(NC(=O)CCC(F)(F)F)cc2C1=O`, the call was inactive.

With `CC(C)(C)c1nc2ccc(Cl)cn2c1CC1CCCCC1`, the call was inactive.

`CCCCOc1cc(NCc2ccccc2)c2ncn(C(C)C)c2c1`: the result was inactive.

As to `CC(=O)N1CCc2cc(S(=O)(=O)C(C)CC(=O)NCc3ccco3)ccc21` (stereo not drawn), the result was inactive.

On to `COc1ccc(NC(=O)N(C)C[C@@H]2OCCCC[C@H](C)Oc3ccc(NC(=O)C4CCCCC4)cc3C(=O)N([C@H](C)CO)C[C@@H]2C)cc1`, for which the compound was classed as inactive.
